The whole screen tested about 47,000 compounds, of which about 2,500 (5.3%) were called active. Rule as the data show it: active = inhibition above about 30%; inactive = the rest. The sample as a whole holds a higher share of actives than the screen did.
target: Ubiquitin carboxyl-terminal hydrolase 30 (Homo sapiens) (UniProt Q70CQ3); test: inhibitors of human USP30 deubiquitinase (AID 1645860); settings: purified USP30, Ub-rhodamine cleavage fluorescence; at 25 µM; active compounds read high
Sequence (Q70CQ3 whole entry, looked up): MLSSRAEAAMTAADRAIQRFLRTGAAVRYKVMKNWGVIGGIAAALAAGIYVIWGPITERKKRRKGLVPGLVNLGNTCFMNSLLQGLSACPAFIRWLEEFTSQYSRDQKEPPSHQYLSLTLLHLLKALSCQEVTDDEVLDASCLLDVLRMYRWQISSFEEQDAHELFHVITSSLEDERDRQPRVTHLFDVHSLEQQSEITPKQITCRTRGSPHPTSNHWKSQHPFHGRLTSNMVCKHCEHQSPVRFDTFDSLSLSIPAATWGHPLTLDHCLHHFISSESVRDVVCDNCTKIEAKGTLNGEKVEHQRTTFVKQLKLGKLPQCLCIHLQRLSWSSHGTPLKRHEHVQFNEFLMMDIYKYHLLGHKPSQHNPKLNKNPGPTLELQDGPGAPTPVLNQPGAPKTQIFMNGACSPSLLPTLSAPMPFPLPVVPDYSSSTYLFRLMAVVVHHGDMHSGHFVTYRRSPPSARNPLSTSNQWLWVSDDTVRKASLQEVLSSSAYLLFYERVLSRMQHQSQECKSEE

inhibition, inactive:
COc1ccc(-c2noc(-c3cccc(OCC(=O)NC(C)C)c3)n2)cc1 -1.09%
O=C(Cn1cnc2c(sc3ccccc32)c1=O)Nc1ccc2c(c1)OCCO2 -498%
COc1cccc(CNC(=O)c2ccc(-c3cncnc3)nc2)c1 17.3%
CC(NC(=O)c1ccc(S(=O)(=O)Nc2ccccc2)cc1)c1ccc(S(N)(=O)=O)cc1 (stereo unspecified) 11.3%
N#Cc1ccc(C(=O)Nc2cccc(-c3noc(C4CC4)n3)c2)c(F)c1 13.2%
COc1ccc(NC(=O)CSc2cn(CC(=O)N3CCCC3)c3ccccc23)cc1 18.7%
CN1CCN(S(=O)(=O)c2cccc(C(=O)Nc3cccc(S(N)(=O)=O)c3)c2)CC1 7.83%
O=C(Nc1ccc(Oc2ccccc2F)cc1)C1CCN(Cc2cccc(O)c2)CC1 23%
CCn1c(SCC(=O)Nc2ccc3c(c2)OCCO3)nnc1C(C)C 9.74%
CCc1nnc(NC(=O)c2cc(-c3ccc(C)c(C)c3O)n[nH]2)s1 17.9%
Cc1ccccc1CNC(=O)N1CCC2(CC1)NC(=O)[C@H]1CN(c3ncccn3)C[C@H]12 25.7%
Fc1cc(F)cc(CNc2cc(-n3ccnc3)ncn2)c1 0.587%
CCOc1ccc(N(CC(=O)Nc2ccc(S(=O)(=O)Nc3cc(C)ccc3C)cc2)S(C)(=O)=O)cc1 1.87%
CC(C)[C@H](NC(=O)N1CCn2c1nc1ccccc12)C(=O)NC1CC1 16%
COc1ccccc1-n1ccnc(NC(=O)c2cccc(F)c2)c1=O 11%
CC(=O)N1C[C@H]2C3(CCN(C(=O)c4ccccc4)CC3)CC[C@@]2(C(=O)N(C)C)C1 25.8%
O=C(O)CCNC(=O)/C(=C/c1ccc(Cl)cc1)NC(=O)c1ccco1 -2.38%
C[C@]12C(=O)N(C3CC3)CC(=O)N1CC(c1ccccc1Cl)c1c2[nH]c2ccccc12 (stereo partly specified) 21.3%
CC(C)n1cnc2c1C(C(=O)N1CCN(C)CC1)N(Cc1ccccc1)CC2 (stereo unspecified) 9.34%
O=c1[nH]c2c(-c3ccccn3)nsc2c(=O)n1Cc1cccnc1 2.65%
CSc1cccc(NC(=O)COc2ccc(C(=O)c3ccccc3)cc2)c1 -4.48%
O=C(c1cnc2sc3c(n2c1=O)CCC3)N1CCCCC1 -37.1%
COc1ccc(NS(=O)(=O)c2cc(NC(=O)CC(=O)c3ccc([N+](=O)[O-])cc3)ccc2C)cc1 29.7%
CC(C)(C)C(=O)N1CCC2(COCc3cnc(NCc4ccco4)nc32)C1 (stereo unspecified) 2.12%
CSc1ncnc2c1sc1nc(-c3ccccc3)c3c(c12)CC(C)(C)OC3 9.17%
O=C(NC1CCCCCC1)c1nc(Cn2cnc3ccccc3c2=O)no1 9.85%
O=C(CC1(O)C(=O)N(Cc2cccc3ccccc23)c2ccccc21)c1cccc2ccccc12 (stereo unspecified) 2.93%
COc1ccccc1NC(=O)N1CCN(Cc2nc3ccccc3o2)CC1 7.46%
CC(=O)Nc1ccc(S(=O)(=O)NCc2ccc(C(=O)NCc3ccc(C)cc3)cc2)cc1 -1.25%
COc1ccccc1CCNC(=O)c1cccc(N2C(=O)C(C)(C)CS2(=O)=O)c1 -7.58%
O=C(CCCn1c(=O)c2ccccc2n(Cc2ccccc2F)c1=O)NC1CCCC1 15.8%
COc1ccc(CN[C@H]2[C@H](O)[C@H](O)C[C@@H]2c2ccccc2)cn1 -17.6%
O=C(COc1ccccc1Cl)NCC(c1ccco1)N1CCOCC1 (stereo unspecified) -52.2%
Cc1cc(F)ccc1NC(=O)Cc1n[nH]c(Cc2ccccc2)n1 -13.4%
Cc1ccc(NC(=O)CCn2cnc3c2c(=O)n(C)c(=O)n3C)cc1 1.79%
CNc1nc(C2CCNCC2)nc2c1CCN(S(=O)(=O)c1ccccc1Cl)C2 -118%
CC(C)N(C(=O)CSc1nc2ccc([N+](=O)[O-])cc2s1)C(C)C -147%
COC[C@H]1C[C@@H]2CN(S(=O)(=O)c3ccc(F)cc3)C(C)[C@H]1N2C (stereo partly specified) -8.47%
CCOC(=O)C1CCCN(c2cc3n(c(=O)n2)CCc2cc(OC)c(OC)cc2-3)C1 (stereo unspecified) -59.6%
CCC(C(=O)Nc1ccc(-c2cn3cccnc3n2)cc1)c1ccccc1 (stereo unspecified) -89.6%
CCC(Oc1ccccc1)C(=O)NCc1ccc2c(c1)OCO2 (stereo unspecified) 21.1%
O=C(NCC(c1ccco1)N1CCCCC1)c1ccccc1Cl (stereo unspecified) -6.05%
CC(=O)c1cccc(Nc2c(C(=O)N3CCCC3)cnc3nc(C)ccc23)c1 -35.8%
COc1cccc(C(=O)Nc2nccn(-c3cccc(F)c3)c2=O)c1 0.051%
O=C(COC(=O)c1ccc(F)cc1)NC1CCCc2ccccc21 (stereo unspecified) -8.55%
Cc1ccc(CC(=O)N2CCN(C(=O)c3cc(-c4ccccn4)n[nH]3)CC2)cc1 4.03%
Cc1ccc(CNC(=O)CCC(=O)N2Cc3cccn3-c3ccccc32)cc1 -82.9%
O=C(CSc1ncnc2c1nnn2-c1ccc(F)cc1)N1CCc2ccccc21 3.49%
Cc1cc(C)c(S(=O)(=O)Nc2ccc(Cn3cncn3)cc2)cc1C -29.3%
Cc1cccnc1NC(=O)C1c2ccccc2C(=O)N(C)C1c1cccs1 (stereo unspecified) 7.71%
COc1cccc(O[C@@H]2C[C@@H](NC(=O)C3CCOCC3)[C@H](O)[C@H]2O)c1 7.84%
COc1ccc(CC(=O)Nc2cnc(-c3ccccc3)nc2)cc1 -102%
CC(=O)N1CSCC1C(=O)N1CCC2(CC1)CNC(=O)c1ccccc1O2 (stereo unspecified) 6.33%
OCc1ccccc1-c1cnc2sc(NCCc3ccccn3)nn12 16.3%
COc1cc(O)ccc1CN1CCCC12Cc1ccccc1CNC2=O (stereo unspecified) -28%
Cc1ccc(Nc2nc(NCC(=O)Nc3cc(C)ccc3C)nc(Nc3ccc(C)cc3)n2)cc1 -44%
Cc1nc2cc(C(=O)NCc3ccccn3)ccc2n1-c1cccc(F)c1 0.251%
O=C(Nc1ccc2cn[nH]c2c1)c1cnn(-c2ccccc2)n1 -23.9%
CCS(=O)(=O)N1CCc2c(nc(C3CCCN3)nc2NC)C1 (stereo unspecified) -56.6%
CC(=O)Nc1onc(C)c1-c1ccc(C)c(S(=O)(=O)Nc2ccccc2)c1 -17.6%
O=C(O)C[C@@H]1CCN(C(=O)C2CCCCC2)C[C@@H]1CC1=NCCc2ccccc21 -65%
CCN1CCN(S(=O)(=O)c2ccc3c(c2)CC(C)N3C(=O)C2CC2)CC1 (stereo unspecified) 2.83%
CCOC(=O)N1CCC(NC(=O)CCc2ccccc2)CC1 11.3%
Cc1cc(F)ccc1NC(=O)c1cc(C2CC2)n2nccc2n1 -33.1%
Cc1cc(NC(=O)COC(=O)c2cccc(C)c2O)ccc1Br 6.49%
COc1ccc(C2(C(=O)Nc3cccnc3)CCOCC2)cc1 -2.08%
CCC(=O)c1ccc(OCC(=O)Nc2ccc3nc(C)sc3c2)cc1 -168%
O=C(OCC(=O)N1CCc2ccccc21)c1cccc([N+](=O)[O-])c1 -2.1%
Cc1ccc(S(=O)(=O)CC(=O)Nc2sc(C)c(C)c2C(N)=O)cc1 -97.7%
COc1ccc(C2=Nc3ncnn3C2=NCc2ccc(F)cc2)cc1OC 0.0164%
CCc1nc(SCC(=O)Nc2cc(Cl)ccc2Cl)c2oc3ccccc3c2n1 20%
O=C(Nc1ccccc1F)C1CCCN(c2nnc3ccccn23)C1 (stereo unspecified) 8.96%

inhibition, active:
O=C(CN(Cc1ccccc1Cl)S(=O)(=O)c1ccccc1F)NC(c1ccccc1)c1ccccc1 33.4%
COc1ccc(CN=C2NS(=O)(=O)C(c3ccc(F)cc3)=C2C)cc1OC 37%
CC(C)=CCC(O)C1=CC(=O)c2c(O)ccc(O)c2C1=O (stereo unspecified) 74.5%
Cn1c(SCc2ccc(Cl)cc2)nnc1-c1ccc2c(c1)OCCO2 30.4%
CCc1ccc(-n2nnc(C(=O)Nc3nnc(CC)s3)c2C)cc1 30.5%
Cc1cccc(NC(=O)Cn2c(C)ccc(NC(=O)Nc3cccc(C)c3)c2=O)c1 34.8%
COc1ccc(NC(=O)CS(=O)(=O)c2cn(CC(=O)N3CCCC3)c3ccccc23)cc1 30.4%
CSc1nc2c(c(Nc3ccc(C(C)=O)cc3)n1)CCC2 80.5%
C=C1CCC2[C@](C)(CCC[C@]2(C)C(=O)OC)[C@H]1CCc1ccoc1C[N+](C)(C)Cc1ccccc1 (stereo partly specified) 72.7%
Cc1ccc(NC(=O)CCOc2ccccc2)cc1S(=O)(=O)Nc1ccccc1Cl 30.4%
O=C(Nc1ccccc1F)NC1CCCN(c2cc(-c3ccncc3)[nH]n2)C1 (stereo unspecified) 34.3%
Cn1cc(-c2nc(C(=O)Nc3ccc(F)cc3)cs2)c2cccnc21 62.1%
C=C1CCC2[C@](C)(CCC[C@]2(C)C(=O)OC)[C@H]1CCc1ccoc1/C=C/C(=O)O (stereo partly specified) 61.8%
CC(O)CNc1ncnc2c1oc1nc(C(C)C)c3c(c12)CCC3 (stereo unspecified) 38.1%
COc1ccc(C(NC(=O)CN(C)Cc2ccc3c(c2)OCO3)c2ccccc2)cc1 (stereo unspecified) 42%
CCCc1cc(=O)oc2cc(OCC(=O)NCc3ccc(OC)cc3)ccc12 62.1%
O=c1c2ccccc2c(-c2nc(-c3ccncc3)no2)cn1-c1ccc(F)cc1 44.8%
COc1cccc(C(=O)NCc2ccc(-c3nc4cnccc4o3)cc2)c1 30.7%
CC(C)C(=O)Nc1nc2cc(NS(=O)(=O)c3ccccc3)ccc2s1 36.4%
